Screening results from PubChem BioAssay.
ALDH1A1 inh = qHTS Assay for Inhibitors of Aldehyde Dehydrogenase 1 (ALDH1A1). Potency, µM (highest dose often 75.3 µM), without a hit: at the highest dose activity, negative = inhibition, hits mostly inhibitors. Aldehyde dehydrogenase 1A1 (Homo sapiens), P00352. 7.3% of 220,000 active. Purified ALDH1A1, NADH fluorescence, propionaldehyde substrate; active means well fitted inhibition curve with a large enough effect, not every such curve was filed as active; inconclusive means small, poorly fitted or top-dose-only effect, or another doubt; inactive means no such curve, though single readings can be large or run the other way;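 further: potency means the concentration at half of the fitted maximal effect; plate controls were no enzyme wells and a reference inhibitor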
miR-21 act = qHTS Assay for Modulators of miRNAs and/orActivators of miR-21. Potency, µM (top dose mostly 38.3 µM), inactives show at the top dose activity change, positive = activation, most hits filed as activators. AID 2288, 2010. HeLa miR-21 FLuc reporter, luciferase, 48 h. 340,000 tested, under 10 active;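 further: % of control where 0% means no effect; miR-21 action dims this reporter so a rising signal means less miR-21 action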
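Luminescence from a firefly luciferase reporter carrying a miR-21 binding site downstream, stably expressed under a CMV promoter in HeLa cells that make miR-21 endogenously, reports miRNA modulation after 48 h compound exposure up to approximately 40uM final.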
Sfp inh = qHTS Assay for Inhibitors of Bacillus subtilis Sfp phosphopantetheinyl transferase (PPTase). 3.5% of 310,000 active. 4'-phosphopantetheinyl transferase ffp (Bacillus subtilis), Q9F4F7. Biochemical Sfp PPTase activity, qHTS. Potency, µM, without a hit: largest response in the series, negative = inhibition, most hits filed as inhibitors;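 further: the enzyme is Sfp with the accession as filed and its product quenches rhodamine fluorescence; potency means the concentration at half of the fitted maximal effect; 0% = enzyme reaction without inhibitor and -100% = no enzyme wells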
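Sfp 15 nM + cpd, 15 min RT; start w/ rhodamine-CoA 5 uM, BHQ-2-YbbR 12.5 uM (final); 50 mM Hepes pH 7.6, 10 mM MgCl2, 0.01% NP-40, 0.01% BSA; read 525/598 nm at 0 and 30 min.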
Lamin A splicing = qHTS Assay for Modulators of Lamin A Splicing | HeLa LMNA splicing GFP/RFP minigene ratio, 48 h | Potency, µM (doses to about 46.1 µM), for the others: top-dose ratio change, negative = inhibition, actives largely listed as inhibitors | 0.01% of 200,000 active; active means well fitted inhibition curve with a large enough effect in the signal ratio, with a control signal flat, not every such curve was filed as active; inconclusive means small, poorly fitted or top-dose-only effect, or effect the other way, or a change in a side signal; the % refers to the signal ratio; further: potency means the concentration at half of the fitted maximal effect; on the % scale 0 is the no-effect control and ±100 the full control effect
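S3 HeLa cells stably expressing lamin A-EGFP splicing minigene plus DsRed2, 600 cells/well, 48 h compound exposure at 37C. Laser-scanning cytometry; analysed as GFP (500-530 nm)/RFP (575-640 nm) total intensity ratio; 0.5% DMSO vehicle.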
KDM4E inh = qHTS Assay for Inhibitors of Human Jumonji Domain Containing 2E (JMJD2E); Lysine-specific demethylase 4E (Homo sapiens), B2RXH2; JMJD2E catalytic domain, FDH-coupled NADH fluorescence (FDH is formaldehyde dehydrogenase); Potency, µM (titrated, usually from 57.1 µM), inactives show at the highest dose activity change, negative = inhibition, usual class: inhibitors; 1.6% of 230,000 active; AID 2147, 2009; active means well fitted inhibition curve with a large enough effect, not every such curve was filed as active; inconclusive means small, poorly fitted or top-dose-only effect, or another doubt; inactive means no such curve, though single readings can be large or run the other way;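 further: potency means the concentration at half of the fitted maximal effect; 0% = wells with enzyme and -100% = buffer wells without enzyme; nearly all actives have a fitted effect of over 50% in size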
Target sequence (B2RXH2 1-337 limits assumed): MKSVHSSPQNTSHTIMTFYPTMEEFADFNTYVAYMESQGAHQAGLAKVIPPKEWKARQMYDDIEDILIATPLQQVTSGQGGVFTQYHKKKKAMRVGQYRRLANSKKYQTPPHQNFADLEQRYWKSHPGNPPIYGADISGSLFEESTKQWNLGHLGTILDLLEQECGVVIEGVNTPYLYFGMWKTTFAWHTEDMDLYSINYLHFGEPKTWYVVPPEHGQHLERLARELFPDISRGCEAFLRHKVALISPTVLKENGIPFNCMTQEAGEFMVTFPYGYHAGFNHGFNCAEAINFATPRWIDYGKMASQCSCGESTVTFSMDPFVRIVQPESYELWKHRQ
G9a block = qHTS Assay for Inhibitors of Histone Lysine Methyltransferase G9a. AID 504332, 2011. Potency, µM (highest dose often 102 µM), without a hit: at the highest dose activity, negative = inhibition, usual class: inhibitors. 8.8% of 350,000 active. G9a H3K9 monomethylation, AlphaScreen, 2 h; further: potency means the concentration at half of the fitted maximal effect; on the % scale 0 is the no-effect control and ±100 the full control effect; nearly all actives have a fitted effect of over 75% in size
Target sequence (Q96KQ7 913-1193 limits assumed): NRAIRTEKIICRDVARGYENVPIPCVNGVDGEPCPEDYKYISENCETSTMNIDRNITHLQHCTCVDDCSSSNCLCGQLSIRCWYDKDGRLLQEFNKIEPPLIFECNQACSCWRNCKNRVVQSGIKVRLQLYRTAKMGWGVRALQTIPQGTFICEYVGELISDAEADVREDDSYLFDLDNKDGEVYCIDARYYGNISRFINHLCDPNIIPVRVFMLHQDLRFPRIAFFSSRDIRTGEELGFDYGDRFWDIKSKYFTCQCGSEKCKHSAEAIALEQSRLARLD
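Chemiluminescent proximity detection of H3K9 monomethylation, read after 10 min bead incubation in the dark. Reaction: 20 nM G9a, 500 nM biotin-H3K9 peptide, 20 uM SAM cofactor, 2 h, room temperature, following 15 min enzyme-compound preincubation.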
Numbers without * were called inactive; ? = inconclusive; · = no result shown; ! = not confirmed by another sample; [ ] = another dose, or the depositor's remark. This is a sample that favours compounds with a hit; in the whole collection about 13% have one here. Unless noted, the call rests on the fitted dose curve; in most records, active means well fitted curve in the direction sought with a large enough effect; inconclusive means small, poorly fitted or top-dose-only effect, or another doubt; inactive means no such curve, though single readings can be large; an effect the other way counts as inactive or inconclusive.

SMILES	ALDH1A1 inh	miR-21 act	Sfp inh	Lamin A splicing	KDM4E inh	G9a block
CC1(C)CC(=O)C(C=Nc2ccccc2C(=O)O)=C(O)C1	?	-3.6%	-11.4%	13.4%	?	-24.3%[59 µM]
Cn1c(Cc2ccccc2)nnc1SCC(=O)c1cccs1	-4.4%	-8.0%	-0.3%	-2.8%	2.4%	50.1µM*
COc1ccccc1N1CCN(C(=O)CSc2nc3ccccc3nc2Cc2ccccc2)CC1	·	9.4%	·	-11.4%[46 µM]	·	-10.1%[59 µM]
O=C(C[n+]1cccc(C(=O)Nc2ccccc2)c1)c1ccc([N+](=O)[O-])cc1	·	0.4%	-2.6%	·	·	?
COc1ccc(-c2nn3c(=O)cc(CN4CCN(C(=O)c5ccc(C(C)(C)C)cc5)CC4)nc3s2)cc1	·	-5.4%	·	-5.9%[46 µM]	·	28.9%[59 µM]
COc1ccc(-c2cc3c(=O)n(CC(=O)NCCN4CCCC4)nc(C)n3n2)cc1	·	-12.3%	10.2%	·	·	12.9%
CC(=O)NNc1ncnc2ccccc12	-15.6%	-5.2%	-12.6%	?	-10.8%	?
Nc1cc(N)nc(SCC(=O)N2CCN(C(=O)c3ccco3)CC2)n1	?	-0.8%	11.3%	9.6%	-2.8%	14.6%
O=C(O)c1ccccc1Nc1cccc(OCc2ccc3ccccc3n2)c1	?	·	?	?	0.6%	11.2µM*
COc1ccc(CN2COc3ccc4c(-c5ccc(OC)cc5)cc(=O)oc4c3C2)cc1	·	-8.9%	·	·	·	11.0%[59 µM]
COc1ccc2c(c1OC)C(=O)N1C2SC[C@H]1C(=O)NC1CC1 (stereo partly drawn)	·	-5.0%	8.5%	·	·	·
CC(C)c1ccc(NC2CCCN(C(=O)c3n[nH]c4c3CCC4)C2)cc1 (stereo not drawn)	·	18.6%	9.9%	·	·	70.8µM*
CCOC(=O)c1c(-c2ccccc2Cl)csc1NC(=O)c1cc(S(=O)(=O)N2CCOCC2)ccc1C	?	-1.5%	?	?	?	7.94µM*
Cc1noc(C)c1S(=O)(=O)Nc1ccc(C(=O)N2CCN(c3cccc(Cl)c3)CC2)cc1	9.8%	-7.4%	3.0%	?	-2.1%	13.3%[12.7 µM]
Cc1sc(NC(=O)C2=COCCO2)nc1-c1ccc(F)cc1	·	·	·	·	·	79.4µM*
O=c1cc(CN2CCOCC2)c2ccc(O)c(O)c2o1	·	-9.2%	44.7µM*	·	·	7.94µM*
COc1ccc(S(=O)(=O)N2CCOCC2)cc1NC(=O)CCNC(=O)c1ccc(Br)cc1	·	·	·	·	·	15.8µM*
COc1ccc(S(=O)(=O)CCC(=O)NCc2ccc(C)o2)cc1	·	1.5%	50.1µM*	·	·	·
Cc1ccc(S(=O)(=O)c2ccc([N+](=O)[O-])cn2)cc1	·	?	?	·	·	39.8µM*
CCn1ccc(C(=O)NC2C(=O)N3C(C(=O)O)=C(C)CSC23)n1 (stereo not drawn)	2.8%	0.0%	31.6µM*	-2.7%	5.4%	22.4µM*
Cc1cc(C)cc(NC(=O)Cn2ncn3c(cc4ccccc43)c2=O)c1	-12.5%	0.6%	1.6%	5.6%	?	5.1%
COc1ccc(NC(=O)c2ccc(-c3ccccc3Cl)o2)cc1	?	-83.5%	16.6%	?	-28.6%	79.4µM*
Cc1ccc(S(=O)(=O)NCCCC(=O)C=[N+]=[N-])cc1	12.6µM*	-1.2%	9.0%	-0.9%	3.9%	-0.7%[59 µM]
CCOc1ccc2[nH]c(=O)c(CN(CCO)C(c3nnnn3C3CCCCC3)C(C)C)cc2c1 (stereo not drawn)	12.6µM*	-8.3%	89.1µM*	6.4%	?	?
COc1ccc(CCC(=O)NCC(=O)OCc2ccccc2)cc1	·	-0.5%	12.3%	·	·	-1.7%[2.33 µM]
SMILES	ALDH1A1 inh	miR-21 act	Sfp inh	Lamin A splicing	KDM4E inh	G9a block
Cc1ccc2nc(-c3ccc(Cl)c(NC(=O)COc4ccc(C(C)C)cc4)c3)oc2c1	·	-58.4%	·	·	·	8.5%[59 µM]
Cc1nn(-c2ccc3nnc(C)n3n2)c(C)c1CCC(=O)Nc1ccc(OC(F)(F)F)cc1	·	-0.1%	·	-4.3%[46 µM]	·	4.4%[59 µM]
CCc1cccc(CC)c1N1C(=O)c2cc(N3CCOCC3)c([N+](=O)[O-])cc2C1=O	0.9%	-1.2%	-21.1%	?	-3.7%	35.5µM*
CCN(CC)c1ccc(C2N(C(=O)N3CCOCC3)CCN2S(=O)(=O)c2ccc(C)cc2)cc1 (stereo not drawn)	7.94µM*	-6.5%	3.6%	8.2%	-0.8%	?
O=C(NCc1ccco1)c1cccc(Br)c1	·	-2.4%	70.8µM*	·	·	-6.6%[0.501 µM]
Cc1nc(NS(=O)(=O)c2ccccc2)sc1C(=O)NNS(=O)(=O)c1ccccc1	·	-0.4%	-17.7%	·	·	50.1µM*
Cc1ccc(OCC(=O)NCc2n[nH]c(=O)c3ccccc23)cc1	·	·	·	·	·	8.5%[0.501 µM]
Cc1ccc(C)c(OCCCCn2ccnc2)c1	13.4%	-3.5%	7.2%	-0.9%	11.5%	?
Cc1ccc(OCC(=O)c2cc(C)n(-c3cc(C)on3)c2C)c([N+](=O)[O-])n1	·	·	·	·	·	50.1µM*
Cc1c(-c2ccccc2)nc2ccccc2c1C(=O)Nc1ccncc1	·	3.4%	14.7%	·	·	-7.3%
COC(=O)c1cc(OC)c(OC)cc1N=CC1=C(O)CC(C)(C)CC1=O	1µM*	-5.9%	15.6%	-7.8%	5.9%	-49.1%
C=CCc1cc(/C=C2/NC(=O)N(CC)C2=O)cc(OCC)c1OCc1ccc(C(=O)O)cc1	3.16µM*	-1.2%	12.2%	10.1%	?	-4.6%[59 µM]
COCC(C)n1c(SCC(=O)N2CCc3ccccc3C2)nc2ccccc2c1=O (stereo not drawn)	-13.4%	10.4%	-9.3%	?	-1.4%	7.7%[59 µM]
CCSc1nnc(NC(=O)c2cccnc2Cl)s1	25.1µM*	-40.7%	23.8%	-19.5%	4.9%	-30.7%[59 µM]
CCCCCc1ccc(OCCCC[n+]2ccc(C)cc2)c(CCCCC)c1	-4.8%	?	50.1µM*	·	3.6%	·
Cc1c(-c2nsc(NC(=O)c3cccs3)n2)nnn1-c1ccc(Br)cc1	·	-55.1%	·	·	·	-26.6%[59 µM]
CC[C@H](C)[C@H](NC(=O)[C@@H]1CCCN1C(=O)[C@H](C)NC(=O)[C@H](CC(N)=O)NC(=O)[C@@H]1CCCN1C(=O)[C@@H]1CCCN1C(=O)[C@H](CCCN=C(N)N)NC(=O)[C@H](Cc1ccc(O)cc1)NC(=O)[C@H](C)NC(=O)[C@@H]1CCCN1C(=O)[C@@H]1CCCN1C(=O)[C@@H](N)[C@@H](C)O)C(=O)N[C@@H](CC(C)C)C(=O)O	·	·	-9.8%	·	·	·
Cc1ccc([C@@H]2[C@@H]3C(=O)N(C)C(=O)[C@@H]3[C@]3(C)C(=O)N(Cc4ccc(-c5ccccc5)cc4)CC(=O)N23)o1	·	-0.1%	50.1µM*	·	·	?
Cc1cc(=O)[nH]c(N/N=C/c2ccc(-c3ccc([N+](=O)[O-])cc3)o2)n1	·	1.5%	-22.3%	·	·	-12.4%
O=C(CCCN1C(=O)/C(=C/c2ccccc2Cl)SC1=S)Nc1ccccn1	-1.8%	?	-11.8%	?	1.5%	12.6µM*
C[C@@]12C[C@H](O)C3[C@H](CCC4=CC(=O)CC[C@]43C)[C@H]1CC[C@@H]2c1csc(N)n1 (stereo partly drawn)	2µM*	·	·	·	·	·
